# Source: PubChem BioAssay (NCATS)
# Records with an inconclusive call do not appear. Entries that show only a call come without a potency. The source made the active and inactive calls. Unless noted, calls come from the whole dose curve; as a rule, active = well fitted curve in the direction sought with a large enough effect; inconclusive = small, poorly fitted or top-dose-only effect, or another doubt; inactive = no such curve, though single readings can be large; an effect the other way counts as inactive or inconclusive.
# What was measured:
# [1] = Primary qHTS for inhibitors of La Crosse Virus (LACV) - induced cell death in SH-SY5Y cells (AID 1508616);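 note: top concentration of the series differs between compounds; higher means more rescue of cells from virus-induced death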
# Summary of the method: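 Protection against LACV-induced cell death is scored in SH-SY5Y cells exposed to compounds and virus (0.01 MOI) for 6 days. Data normalized to virus-infected DMSO wells and virus-free DMSO wells.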
# [2] = Primary qHTS for small molecule stabilizers of the endoplasmic reticulum resident proteome: Secreted ER Calcium Modulated Protein (SERCaMP) assay (AID 1508630)
# Summary of the method: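 GLuc-SERCaMP-expressing SH-SY5Y cells, pretreated 16 h with compound, are challenged with thapsigargin to empty ER calcium stores; after 4 h, coelenterazine is added directly to the medium and luminescence is imaged.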
# Papain (Carica papaya) = Papain (Carica papaya) (UniProt P00784); assay: Primary qHTS assay for inhibitors of the protease papain (AID 1645873);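 note: papain turnover of Z-FR-AMC read as the AMC fluorescence gain over 10 min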; note: potency is the fitted concentration of half-maximal effect
# [3] = Cytotoxicity counterscreen for inhibitors of SARS-CoV-2 cell entry (AID 1645845; calls by dose curve; note: series mostly up to about 57 µM; nearly all actives have a fitted effect of over 50% in size); details: outcome: dose series up to 57.1 µM unless noted
# Summary of the method: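 Expi293F/hACE2 cells seeded overnight; cpd pin-transferred in DMSO, 1 h preincubation, + media, 48 h 37 C 5% CO2; ATPLite 1step luminescence; normalized to cells and no cells.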
# [4] = Primary qHTS for inhibitors of nuclear receptor binding SET domain protein 2 (NSD2) in an isogenic RCH-ACV NSD2 p.E1099K mutant (9B) (AID 1645876); note: nearly all actives have a fitted effect of over 70% in size
# [5] = Primary qHTS for inhibitors of nuclear receptor binding SET domain protein 2 (NSD2) in an RCH-ACV wild type WT cells (2C) (AID 1645877); note: nearly all actives have a fitted effect of over 70% in size
# [6] = target: Calcium and integrin-binding protein 1 (Homo sapiens) (UniProt Q99828); assay: Validation qHTS for Identification of Calcium Integrin Binding protein 1 (CIB1) Competitor (AID 1508618)
# Summary of the method: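 In this qHTS validation, the LOPAC set (up to 114 uM) was tested for blocking CIB1 binding to a fluorescein-tagged alphaIIb peptide, with FP detection at 480/540 nm.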
# [7] = target: Calcium and integrin-binding protein 1 (Homo sapiens) (UniProt Q99828); assay: Primary qHTS for Identification of Calcium Integrin Binding Protein 1 (CIB1) Competitor (AID 1508620);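 note: GST tagged CIB1 binding a fluorescein labelled alphaIIb integrin peptide tracer; top concentration of the series differs between compounds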
# Summary of the method: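 Fluorescence polarization competition: CIB1-GST (1 uM final) preincubated with compound 15 min at room temperature, then FITC-labeled alphaIIb peptide (100 nM final) added for another 15 min. Polarization read at Ex 480/Em 540.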
# [8] = target: Cytochrome P450 2D6 (Homo sapiens) (UniProt P10635); assay: Cytochrome P450 family 2 subfamily D member 6 (CYP2D6) small molecule antagonists: luciferase biochemical (cell-free) qHTS assay (AID 1645840; active = well fitted curve in the direction sought with a large enough effect in the repeat runs; an effect the other way counts as inactive or inconclusive; note: potency is the fitted concentration of half-maximal effect; nearly all actives have a fitted effect of over 55% in size)
# Summary of the method: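 P450-Glo luminescent screen: recombinant CYP2D6 enzyme–proluciferin substrate mix preincubated with compound 10 min at room temperature, then NADPH regeneration added for 1 h at room temperature. Detection reagent added for 20 min; luciferin light read as relative luminescence units.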
# Sequence of Papain (Carica papaya) (P00784 whole entry, looked up): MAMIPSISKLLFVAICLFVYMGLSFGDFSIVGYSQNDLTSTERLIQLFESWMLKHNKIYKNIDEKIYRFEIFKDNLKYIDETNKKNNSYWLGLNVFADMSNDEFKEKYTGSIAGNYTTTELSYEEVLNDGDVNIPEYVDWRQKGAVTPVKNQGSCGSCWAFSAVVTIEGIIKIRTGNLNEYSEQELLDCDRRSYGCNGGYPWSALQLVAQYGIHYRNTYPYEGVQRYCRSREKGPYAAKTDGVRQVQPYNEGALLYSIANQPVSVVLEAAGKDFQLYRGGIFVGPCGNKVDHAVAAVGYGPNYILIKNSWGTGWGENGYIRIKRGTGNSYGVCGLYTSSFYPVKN
# Sequence of Calcium and integrin-binding protein 1 (Homo sapiens) (Q99828 whole entry, looked up): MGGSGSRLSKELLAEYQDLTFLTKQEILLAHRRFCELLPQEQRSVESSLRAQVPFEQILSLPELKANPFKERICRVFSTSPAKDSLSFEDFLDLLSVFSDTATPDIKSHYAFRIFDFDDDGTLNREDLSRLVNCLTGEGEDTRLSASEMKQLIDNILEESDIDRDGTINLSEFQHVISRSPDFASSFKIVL
# Sequence of Cytochrome P450 2D6 (Homo sapiens) (P10635 whole entry, looked up): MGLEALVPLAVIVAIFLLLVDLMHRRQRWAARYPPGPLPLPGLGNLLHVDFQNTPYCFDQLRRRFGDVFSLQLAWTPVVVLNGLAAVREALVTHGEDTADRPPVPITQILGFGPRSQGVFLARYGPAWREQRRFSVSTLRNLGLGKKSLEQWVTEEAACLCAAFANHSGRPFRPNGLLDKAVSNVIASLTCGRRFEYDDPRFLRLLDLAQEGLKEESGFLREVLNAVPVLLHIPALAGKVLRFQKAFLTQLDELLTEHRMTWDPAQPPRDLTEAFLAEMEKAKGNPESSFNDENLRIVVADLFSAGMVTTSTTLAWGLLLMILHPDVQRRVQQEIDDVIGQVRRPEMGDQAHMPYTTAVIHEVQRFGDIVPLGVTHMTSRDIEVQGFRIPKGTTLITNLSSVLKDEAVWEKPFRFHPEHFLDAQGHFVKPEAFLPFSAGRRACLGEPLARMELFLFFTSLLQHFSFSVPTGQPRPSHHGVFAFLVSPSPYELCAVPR
structure (smiles),measurement,setting,value
CCCCCCCCCCCCCC(=O)O[C@@H]1[C@@H](C)[C@@]2(O)[C@@H](C=C(CO)C[C@@]3(O)C(=O)C(C)=C[C@@H]23)C2C(C)(C)[C@@]21OC(C)=O (some centres not stated),Potency,[1],inactive
same,outcome,[2],inactive
same,Potency,Papain (Carica papaya),inactive
N#CCCN,Potency,[1],inactive
same,Potency,Papain (Carica papaya),inactive
C[N+]1(C)CCc2cc3c(cc2[C@H]1[C@@H]1OC(=O)c2c1ccc1c2OCO1)OCO3,Potency,[1],inactive
same,Potency,Papain (Carica papaya),inactive
CC(=O)c1c(O)c(C)c(O)c(Cc2c(O)c3c(c(C(=O)/C=C/c4ccccc4)c2O)OC(C)(C)C=C3)c1O,Potency,[1],inactive
same,outcome,[3],inactive
same,Potency,Papain (Carica papaya),inactive
same,Potency,[4],inactive
same,Potency,[5],inactive
C[C@@H]1O[C@H](C[N+](C)(C)C)CS1,Potency,[1],inactive
same,outcome,[2],inactive
CC(C)(O)[C@@H]1C2OC(=O)[C@@H]1[C@]1(O)C[C@H]3O[C@]34C(=O)O[C@H]2[C@]14C (tested in a mixture with another compound),Potency,[1],inactive
same,outcome,[2],inactive
same,Potency,Papain (Carica papaya),inactive
NC(C(=O)O)c1cc(=O)[nH]o1 (configuration not stated),Potency,[1],inactive
same,outcome,[2],inactive
same,Potency,Papain (Carica papaya),inactive
O=c1c2ccccc2[se]n1-c1ccccc1,Potency,[1],inactive
same,outcome,[2],inactive
CN1CCC[C@@H]1Cc1c[nH]c2ccc(Nc3ncccc3[N+](=O)[O-])cc12,Potency,[6],inactive
same,Potency,[7],inactive
same,Potency,[8],3.01 µM (active)
same,Potency,Papain (Carica papaya),inactive
same,Potency,[4],inactive
same,Potency,[5],inactive
Cc1sc2ccccc2c1CC1=NCCN1,Potency,[1],inactive
same,outcome,[2],inactive
same,Potency,Papain (Carica papaya),28.2 µM (active)
C[N+]1(C)CCN(c2ccccc2)CC1,Potency,[1],inactive
same,outcome,[2],inactive
same,Potency,Papain (Carica papaya),inactive
COc1ccc(CNC(=O)/C=C/c2ccc3[nH]cc(CCN(C)C)c3c2)cc1,Potency,[1],inactive
same,outcome,[2],inactive
same,Potency,Papain (Carica papaya),inactive
